Measurements published in PubChem BioAssay (EPA / NIEHS).
Records with an inconclusive call do not appear. Calls of active or inactive are those of the source. How the source made its calls, unless noted: active means hit-call score of the fitted dose curve at least 0.9, where 1 is the maximum; inactive means score below 0.9.

Columns and labels:
[1] = ACEA_ER_80hr: ACEA Biosciences xCELLigence Real-Time Cell Analysis on Estrogen Receptor Agonism for Proliferation (AID 2282667; active means hit-call score of the fitted dose curve at least 0.9, where 1 is the maximum); conditions: T47D proliferation, impedance (xCELLigence), 80 h
Procedure, shortened: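 Real-time impedance growth kinetics of human T-47D breast cells read 80 h after dosing, gain-of-signal fitted relative to DMSO. Compounds: 1:4 serial series, top final concentration 100 uM, n = 2.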

[2] = ATG_CRE_CIS: Attagene CIS-FACTORIAL HepG2 Assay for human cAMP Responsive Element (CRE) binding protein 3 (AID 2282926); conditions: HepG2 CRE cis-reporter, Attagene multiplexed mRNA; actives raise or lower the signal
Procedure, shortened: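 Endogenous transcription factor activity read via CRE-regulated reporter transcripts in transfected HepG2 cells. After 24 h exposure, RNA was reverse-transcribed, amplified, fluorescently labelled and sized by capillary electrophoresis; gain or loss fitted against DMSO.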

[3] = target: CCAAT/enhancer-binding protein beta (Homo sapiens) (UniProt P17676); experiment: ATG_C_EBP_CIS: Attagene CIS-FACTORIAL HepG2 Assay for human CCAAT/Enhancer Binding Protein (C/EBP) beta (AID 2282927); conditions: HepG2 Attagene cis-factorial transcription factor reporter; actives raise or lower the signal
Sequence of CCAAT/enhancer-binding protein beta (Homo sapiens) (P17676 whole entry, looked up): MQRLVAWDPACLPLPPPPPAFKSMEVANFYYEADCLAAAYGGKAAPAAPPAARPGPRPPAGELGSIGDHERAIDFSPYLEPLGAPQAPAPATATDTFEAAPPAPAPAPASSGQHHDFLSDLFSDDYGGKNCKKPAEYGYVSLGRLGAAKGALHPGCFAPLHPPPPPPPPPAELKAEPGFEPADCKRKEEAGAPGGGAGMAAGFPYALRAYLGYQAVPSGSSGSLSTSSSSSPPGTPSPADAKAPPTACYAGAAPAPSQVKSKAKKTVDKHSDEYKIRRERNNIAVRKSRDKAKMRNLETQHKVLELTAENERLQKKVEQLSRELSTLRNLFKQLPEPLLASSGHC
Procedure, shortened: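 Endogenous transcription factor activity in human liver HepG2 cells is inferred from induction of a CEBPB-linked reporter mRNA. Exposure lasts 24 h; activity is fitted in both directions relative to DMSO.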

[4] = ATG_CMV_CIS: Attagene CIS-FACTORIAL HepG2 Assay for human CMV (Internal Marker) (AID 2282928); conditions: HepG2 CMV promoter reporter, transcription factor profiling; actives raise or lower the signal;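 further: endpoint acts as a background internal control marker rather than a target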
Procedure, shortened: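 Readout: fluorescent reporter cDNA fragments separated by capillary electrophoresis after RT-PCR and HpaI cut. Cells: HepG2 carrying transfected cis-promoter reporter constructs, dosed 24 h. Endpoint serves as background internal-marker control, fit bidirectionally versus DMSO.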

[5] = ATG_DR4_LXR_CIS: Attagene CIS-FACTORIAL HepG2 Assay for human Liver X Receptor (LXR), DR4 submotif (AID 2282929); conditions: HepG2 Attagene DR4 cis-reporter, mRNA transcription; actives raise or lower the signal
Procedure, shortened: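 Endogenous factor activity at a DR4 cis-element is read as reporter mRNA in transiently transfected HepG2 cells. Exposure lasts 24 h; transcripts are amplified, fluorescently labelled and sized by capillary electrophoresis, with DMSO as baseline.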

[6] = target: Aryl hydrocarbon receptor (Homo sapiens) (UniProt P35869); experiment: ATG_Ahr_CIS: Attagene CIS-FACTORIAL HepG2 Assay for human Aryl Hydrocarbon Receptor (Ahr) (AID 2282930); conditions: HepG2 AhR cis-factorial reporter transcription; actives raise or lower the signal
Sequence of Aryl hydrocarbon receptor (Homo sapiens) (P35869 whole entry, looked up): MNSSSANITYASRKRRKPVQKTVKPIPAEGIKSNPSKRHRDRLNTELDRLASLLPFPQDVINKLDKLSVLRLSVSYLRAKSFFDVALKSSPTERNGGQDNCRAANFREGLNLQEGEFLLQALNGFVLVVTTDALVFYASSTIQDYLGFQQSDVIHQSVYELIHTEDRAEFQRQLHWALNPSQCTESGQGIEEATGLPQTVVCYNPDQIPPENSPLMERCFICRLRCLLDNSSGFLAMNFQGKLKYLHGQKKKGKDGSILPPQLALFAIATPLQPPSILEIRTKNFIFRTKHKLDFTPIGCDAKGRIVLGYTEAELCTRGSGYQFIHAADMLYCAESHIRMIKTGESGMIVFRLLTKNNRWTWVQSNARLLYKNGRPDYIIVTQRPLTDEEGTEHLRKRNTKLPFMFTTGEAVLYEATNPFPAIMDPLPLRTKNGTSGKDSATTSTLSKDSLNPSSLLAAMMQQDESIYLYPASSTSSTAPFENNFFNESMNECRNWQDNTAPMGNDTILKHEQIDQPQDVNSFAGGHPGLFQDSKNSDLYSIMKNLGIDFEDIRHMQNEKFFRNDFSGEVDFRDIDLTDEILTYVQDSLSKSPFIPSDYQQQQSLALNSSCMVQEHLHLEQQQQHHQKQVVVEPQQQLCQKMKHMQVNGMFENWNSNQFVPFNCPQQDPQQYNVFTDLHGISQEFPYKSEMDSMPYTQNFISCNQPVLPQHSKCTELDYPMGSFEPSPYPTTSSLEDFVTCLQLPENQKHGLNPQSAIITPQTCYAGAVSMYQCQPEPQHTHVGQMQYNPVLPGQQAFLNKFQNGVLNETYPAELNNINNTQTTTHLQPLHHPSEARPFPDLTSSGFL
Procedure, shortened: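 Transient MRTU transfection of HepG2 → 24 h compound exposure → total RNA, oligo(dT) RT → PCR, 6-FAM extension, HpaI cut → CE fluorescence. DMSO = baseline; bidirectional curve fit.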

[7] = ATG_AP_1_CIS: Attagene CIS-FACTORIAL HepG2 Assay for human Activator Protein 1 (AP-1) (AID 2282931); conditions: HepG2 Attagene cis-factorial AP-1 reporter mRNA; actives raise or lower the signal
Procedure, shortened: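 Fluorescence of labelled PCR fragments separated by capillary electrophoresis gives reporter mRNA levels. HepG2 with transfected cis-regulated reporter units, 24 h exposure; DMSO serves as baseline for bidirectional curve fits.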

[8] = ATG_AP_2_CIS: Attagene CIS-FACTORIAL HepG2 Assay for human Activator Protein 2 (AP-2) (AID 2282932); conditions: HepG2 AP-2 cis-reporter, Attagene transcription factor profiling; actives raise or lower the signal
Procedure, shortened: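 Endogenous transcription factor activity is reported through transfected multiplex reporter constructs in HepG2, after 24 h of compound exposure. Transcripts were quantified by RT-PCR and capillary electrophoresis of fluorescent fragments. Bidirectional fit against DMSO.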

[9] = ATG_BRE_CIS: Attagene CIS-FACTORIAL HepG2 Assay for human Bone Morphogenetic Protein (BMP) Response Element (BRE) (AID 2282933); conditions: HepG2 BMP response element reporter, Attagene transcription factor profiling; actives raise or lower the signal
Procedure, shortened: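 Gain- or loss-of-signal was derived by bidirectional fitting against DMSO controls. The signal came from reporter mRNA, measured by RT-PCR and capillary electrophoresis, in HepG2 cells transiently carrying multiple reporter units and dosed for 24 h.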

[10] = target: Transcription factor E2F1 (Homo sapiens) (UniProt Q01094); experiment: ATG_E2F_CIS: Attagene CIS-FACTORIAL HepG2 Assay for human E2F Transcription Factor 1 (AID 2282935); conditions: HepG2 Attagene cis-reporter, E2F reporter RNA transcripts; actives raise or lower the signal
Sequence of Transcription factor E2F1 (Homo sapiens) (Q01094 whole entry, looked up): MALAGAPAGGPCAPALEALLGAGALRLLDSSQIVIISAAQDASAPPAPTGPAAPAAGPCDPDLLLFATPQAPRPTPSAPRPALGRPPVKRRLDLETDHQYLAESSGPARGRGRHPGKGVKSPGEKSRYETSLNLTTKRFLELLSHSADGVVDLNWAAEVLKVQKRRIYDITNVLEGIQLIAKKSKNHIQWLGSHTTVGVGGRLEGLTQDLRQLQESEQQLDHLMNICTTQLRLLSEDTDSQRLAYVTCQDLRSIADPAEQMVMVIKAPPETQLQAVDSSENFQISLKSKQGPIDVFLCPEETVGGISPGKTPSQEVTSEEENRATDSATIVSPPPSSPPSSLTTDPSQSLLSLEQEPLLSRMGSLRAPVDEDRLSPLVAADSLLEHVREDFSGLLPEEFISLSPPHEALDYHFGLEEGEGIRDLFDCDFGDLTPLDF
Procedure, shortened: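 Gain or loss of reporter transcript, fitted against DMSO, reflects E2F1-driven transcription. Transiently transfected HepG2 dosed 24 h before RNA isolation. Quantified by fluorescent RT-PCR products separated by capillary electrophoresis.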

[11] = ATG_E_Box_CIS: Attagene CIS-FACTORIAL HepG2 Assay for human Enhancer Box (E-box) (AID 2282936); conditions: HepG2 E-box cis-reporter transcription, actives raise or lower the signal
Procedure, shortened: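 E-box-driven reporter transcripts measured in transiently transfected HepG2 after 24 h exposure: RNA reverse-transcribed, PCR-amplified, fluorescently labelled, digested and resolved by capillary electrophoresis. Gain or loss relative to DMSO.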

[12] = ATG_M_61_CIS: Attagene CIS-FACTORIAL HepG2 Assay for M61 Transcription Factor (Internal Marker) (AID 2282937); conditions: HepG2 Attagene CIS-FACTORIAL M61 internal marker reporter; actives raise or lower the signal
Procedure, shortened: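 This endpoint serves as an internal background control within a multiplexed HepG2 cis-reporter panel. Cells are exposed for 24 h; reporter mRNA is amplified, fluorescently labelled and sized by capillary electrophoresis, with DMSO as negative control.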

[13] = ATG_EGR_CIS: Attagene CIS-FACTORIAL HepG2 Assay for human Early Growth Response 1 (EGR1) (AID 2282938); conditions: HepG2 Attagene CIS-FACTORIAL EGR reporter mRNA; actives raise or lower the signal
Procedure, shortened: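 HepG2, transient MRTU transfection (cis promoters), 24 h compound. RNA → RT (oligo-dT) → PCR → 6-FAM labelling → HpaI cut → CE fluorescence. Bidirectional fit, DMSO baseline.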

[14] = ATG_M_19_CIS: Attagene CIS-FACTORIAL HepG2 Assay for M19 Transcription Factor (Internal Marker) (AID 2282939); conditions: HepG2 Attagene CIS-FACTORIAL M19 internal marker reporter; actives raise or lower the signal
Procedure, shortened: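 Following a 24 h exposure, RNA from transfected HepG2 cells was reverse-transcribed, PCR-amplified with reporter-specific primers, end-labelled with 6-FAM and HpaI-digested before capillary separation. Values represent gain or loss versus DMSO.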

[15] = ATG_ERE_CIS: Attagene CIS-FACTORIAL HepG2 Assay for Estrogen Response Element (ERE) (AID 2282940); conditions: HepG2 ERE cis-reporter, Attagene RNA transcript; actives raise or lower the signal
Procedure, shortened: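 HepG2, transient cis-reporter units, 24 h exposure. RNA isolated, oligo(dT) RT, reporter-specific PCR, FAM extension, HpaI cut, CE detection. Gain/loss-of-signal vs DMSO.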

[16] = ATG_Ets_CIS: Attagene CIS-FACTORIAL HepG2 Assay for human Erythroblast Transformation Specific (ETS) (AID 2282941); conditions: HepG2 ETS cis-reporter transcription, actives raise or lower the signal
Procedure, shortened: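 RT-PCR/capillary electrophoresis fluorescence read-out of reporter mRNA; HepG2 transient multi-reporter transfection; 24 h compound exposure; gain or loss of signal fitted bidirectionally relative to DMSO.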

[17] = target: Hepatocyte nuclear factor 3-beta (Homo sapiens) (UniProt Q9Y261); experiment: ATG_FoxA2_CIS: Attagene CIS-FACTORIAL HepG2 Assay for human Forkhead box A2 (FOXA2) (AID 2282942); conditions: HepG2 cis-reporter transcription factor activity, 24 h; actives raise or lower the signal
Sequence of Hepatocyte nuclear factor 3-beta (Homo sapiens) (Q9Y261 whole entry, looked up): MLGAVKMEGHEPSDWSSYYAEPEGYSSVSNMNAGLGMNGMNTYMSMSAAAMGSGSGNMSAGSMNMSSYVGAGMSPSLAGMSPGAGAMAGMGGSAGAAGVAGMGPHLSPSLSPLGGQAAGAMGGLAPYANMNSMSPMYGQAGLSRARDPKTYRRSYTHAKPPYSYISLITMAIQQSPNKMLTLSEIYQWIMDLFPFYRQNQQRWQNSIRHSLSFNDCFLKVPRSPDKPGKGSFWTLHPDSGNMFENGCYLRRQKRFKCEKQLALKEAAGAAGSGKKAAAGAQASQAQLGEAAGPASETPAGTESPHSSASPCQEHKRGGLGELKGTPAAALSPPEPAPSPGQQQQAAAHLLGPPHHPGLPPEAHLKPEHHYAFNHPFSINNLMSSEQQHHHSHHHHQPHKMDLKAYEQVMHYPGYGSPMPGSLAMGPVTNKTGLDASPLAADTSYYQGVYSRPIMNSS
Procedure, shortened: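 Cells: HepG2, transient multiplex reporter transfection. Exposure 24 h. Detection: reporter-specific RT-PCR, fluorescent labelling, restriction digest, capillary electrophoresis. Analysis: bidirectional curve fit, DMSO as negative control.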

[18] = ATG_FoxO_CIS: Attagene CIS-FACTORIAL HepG2 Assay for human Forkhead box O (FoxO) (AID 2282943); conditions: HepG2 Attagene cis-reporter, FoxO element, mRNA; actives raise or lower the signal
Procedure, shortened: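 HepG2, transient MRTU transfection (cis element, endogenous TFs). Dose 24 h. TriZol RNA → oligo(dT) RT → PCR → 6-FAM primer extension → HpaI cut → CE. Gain/loss vs DMSO.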

[19] = ATG_GATA_CIS: Attagene CIS-FACTORIAL HepG2 Assay for human GATA Binding Protein (AID 2282944); conditions: HepG2 GATA cis-element reporter, Attagene multiplex mRNA; actives raise or lower the signal
Procedure, shortened: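 DMSO serves as negative control and baseline for bidirectional fitting of reporter mRNA changes. HepG2 cells bearing transiently transfected cis-promoter reporters were exposed 24 h; transcripts detected via RT-PCR and capillary electrophoresis.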

[20] = target: Retinoic acid receptor alpha (Homo sapiens) (UniProt P10276); experiment: ATG_DR5_RAR_CIS: Attagene CIS-FACTORIAL HepG2 Assay for human Retinoic Acid Receptor Alpha (RARE), DR5 submotif (AID 2282934); conditions: HepG2 Attagene cis-factorial RARE DR5 reporter, mRNA; actives raise or lower the signal
Sequence of Retinoic acid receptor alpha (Homo sapiens) (P10276 whole entry, looked up): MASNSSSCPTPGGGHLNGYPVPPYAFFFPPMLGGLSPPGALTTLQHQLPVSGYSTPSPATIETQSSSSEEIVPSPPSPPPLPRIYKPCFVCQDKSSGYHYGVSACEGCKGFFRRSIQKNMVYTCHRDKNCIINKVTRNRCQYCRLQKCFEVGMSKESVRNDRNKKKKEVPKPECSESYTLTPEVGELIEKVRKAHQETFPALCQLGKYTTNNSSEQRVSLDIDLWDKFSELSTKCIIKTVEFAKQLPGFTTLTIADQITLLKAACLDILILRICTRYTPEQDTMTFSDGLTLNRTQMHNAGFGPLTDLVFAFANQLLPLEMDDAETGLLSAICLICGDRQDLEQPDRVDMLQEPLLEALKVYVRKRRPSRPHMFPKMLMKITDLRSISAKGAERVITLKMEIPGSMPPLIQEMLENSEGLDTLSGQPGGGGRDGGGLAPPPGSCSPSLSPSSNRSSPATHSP
Procedure, shortened: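 Transient MRTU transfection of HepG2; 24 h compound treatment; TriZol RNA, oligo(dT) RT, PCR, FAM labelling, capillary electrophoresis. Bidirectional fit vs DMSO. Endogenous TF activity at DR5 RARE.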

Measured: AC50

CCOC(=O)CCC(C)=O
not listed: [20]
inactive: all other assays above

CCN=c1cc2oc3cc(NCC)c(C)cc3c(-c3ccccc3C(=O)OCC)c-2cc1C
active: [1] 0.0353 µM | [2] 11.1 µM | [5] 4.45 µM | [7] 2.75 µM | [8] 11.1 µM | [11] 11.1 µM | [13] 11.1 µM
not listed: [9] | [17] | [20]
inactive: all other assays above

CCC(Cc1c(I)cc(I)c(N)c1I)C(=O)O (configuration not stated)
active: [1] 15.5 µM | [4] 62.6 µM | [7] 64.6 µM | [15] 4.54 µM
not listed: [9]
inactive: all other assays above

CCN(CC)c1ccc(C=O)cc1
active: [1] 0.0998 µM | [14] 25.8 µM | [16] 26 µM
not listed: [9]
inactive: all other assays above

C=CCOC(=O)CC(C)C
not listed: [8] | [17]
inactive: all other assays above

O=C=NCc1cccc(CN=C=O)c1
not listed: [8] | [13] | [20]
inactive: all other assays above

OCC(O)CC(F)(F)C(F)(F)C(F)(F)C(F)(F)C(F)(F)C(F)(F)C(F)(F)C(F)(F)F (configuration not stated)
active: [16] 9.97 µM
not listed: [13] | [17]
inactive: all other assays above
